Out of some 360,000 compounds screened, about 2,000 (0.56%) were called active.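 The calls were made as follows: active = activation above the average of all compounds screened plus 3 SD, cutoff fixed separately per campaign (cut at about 7.5% in these data); inactive = the rest.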 The sample as a whole holds a higher share of actives than the screen did.

This assay can be described thus: FXN promoter activators, primary screen, cell-based, luciferase luminescence, HEK293 lucGAA850 (AID 540364).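 Also: 0% = DMSO wells and 100% = 10 µM SAHA wells.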 To be noted: HEK293 lucGAA850 FXN promoter luciferase reporter, 24 h; at 6 µM; stronger effect = higher value; percent of 10 µM SAHA response. A general note: A reporter such as luciferase makes a cellular process visible.
On to `Cc1[nH]c2ccccc2c1C(=O)C(C)Sc1nnc(C2CC2)o1` (centres undefined), for which the activation was -0.9% (inactive). For the molecule `N#Cc1c(N)nc2c3c(sc(=N)c2c1N)NC(=O)CC3c1ccccc1Cl` (centres undefined), the activation is 9.37% (active). In the case of `CC(=O)Nc1cc(-c2ccccc2N(C)C)cn2c(-c3ccc(F)c(Cl)c3)cnc12` it was 1.24% (inactive). Next, `Cc1ccc(S(=O)(=O)N(C)c2nc3ccccc3n3c(C(C)C)nnc23)cc1`: 5.84% (inactive); `CN(C)C(CNC(=O)c1cc(Br)c(Br)s1)c1ccco1` (centres undefined): 0.51% (inactive). In the case of `CN1C(=O)/C(=C\c2cc(Br)cs2)c2ccccc21` it was 9.69% (active); in that of `COc1ccc(-c2csc(Nc3cccc(C)n3)n2)cc1OC`, 0.8% (inactive); in that of `CC[C@]12c3[nH]c4ccc(Cl)cc4c3CCN1C(=O)[C@@H](CC(=O)NCCCOC)C[C@@H]2C(=O)N1CCN(C(=O)C2CC2)CC1`, -1.48% (inactive).

Consider `CCOc1ccc(N2C(=O)/C(=C/c3ccc(C)o3)N(C)C2=S)cc1`, for which the activation is 4.15% (inactive). In the case of `COc1ccc(Cl)cc1NC(=O)CN(C)C(=O)CNC(=O)C12CC3CC(CC(C3)C1)C2` it was 1.23% (inactive); in that of `COc1cccc2cc(/C(C)=N/NC(=O)c3ccco3)oc12`, 3.55% (inactive); in that of `Cc1ccc(-n2nc(N)c3c(=O)oc(N(C)C)nc32)cc1`, -0.82% (inactive). Next, `O=C(O)c1ccccc1-c1cccc2nncn12`: 0.6% (inactive); `Cc1nc(-c2ccc(F)cc2)c(CC(=O)Nc2cc(S(=O)(=O)N3CCCCC3)ccc2C)s1`: 18.7% (active); `O=C(Nc1ccc2c(c1)OCCO2)c1ccoc1`: 0.23% (inactive). Regarding `CC(C)(C)NC(=O)NCc1ccco1`, the activation was 0.33% (inactive). Next, `CCCCNC(=O)N(O)C1N(/N=C/c2ccc(N(C)C)cc2)C(=S)SC1(C)C` (centres undefined): 1.55% (inactive). Take `CCCn1c(=NC(C)=O)c(C(=O)OCC)cc2c(=O)n3ccccc3nc21`: the activation is 5.78% (inactive). In the case of `O=C(O)c1ccc(N/N=C/c2ccc3ncccc3c2)cc1` it was -3.19% (inactive). In the case of `CC[C@@]12C(=O)N(c3ccccc3)C(=O)N1[C@H](c1ccc(Br)cc1)[C@@H]1C(=O)N(C(C)(C)C)C(=O)[C@@H]12` it was 15% (active). Next, `Cc1onc(-c2c(F)cccc2Cl)c1C(=O)OCC(=O)N1C(C)CCCC1C` (centres undefined): 0.34% (inactive); `O=S(=O)(c1ccccc1)N1CCc2ccccc21`: 1.28% (inactive).

For the molecule `Cc1nn(CC(=O)Nc2ccc3c(c2)nc(CN2CCCCC2)n3C)c(=O)c2ccccc12`, the activation was -1.92% (inactive). Next, `CCCNC(=O)c1cc(C2CCCCN2S(=O)(=O)c2ccc(C#N)cc2)on1` (centres undefined): 1.65% (inactive); `CCN(CC)CCN1C(=O)C2C(C(=O)Nc3ccc(Br)cc3)C3C=CC2(O3)C1C(=O)NC1CCCCC1` (centres undefined): -1.41% (inactive). Next, `COc1ccc(CNC(=O)c2ccc(-c3cccnc3)c3ccoc23)cc1OC`: 1.42% (inactive); `CCC(=O)NC(=Nc1nc2ccccc2s1)NC(=O)CC`: 8.95% (active). Consider `O=S(=O)(c1ccc(Sc2nnc3ccccn23)nc1)N1CCOCC1`, for which the activation was -1.38% (inactive). In the case of `CCC1(CC)Cc2ccccc2-c2nc(CCl)[nH]c(=O)c21` it was 8.24% (active). Next, `CCOC(=O)N1CCC(c2cc(=O)n(-c3ccccc3)[nH]2)CC1`: 1.97% (inactive); `COC(=O)CN(C(=S)Nc1ccc(Cl)cc1)C1CC(=O)N(c2ccc(OC)cc2)C1=O` (centres undefined): 1.91% (inactive). Regarding `Cc1ccc(NC(=O)c2ccc(Oc3ncccn3)cc2)cc1`, the activation was 3.47% (inactive). With `CC12CCC(=O)C=C1CCC1C2C(O)CC2(C)C1CCC2(O)C(O)CO` (centres undefined), the activation is 0.74% (inactive). Next, `COc1ccccc1CCNC(=O)c1cnccn1`: 2.62% (inactive); `CNC(=O)c1ccc(CN(C)C(=O)c2cc(C3CC3)nc3c2cnn3C(C)C)cc1`: 1.69% (inactive); `Cc1ccc(NC(=O)COc2ccc(/C=C3/NC(=O)NC3=O)cc2)cc1`: -1.99% (inactive). Next, `COC(=O)C1CCN(CC(N)=O)CC1`: -1.4% (inactive); `COc1cc(/C=C2\Oc3ccc(C#Cc4ccc(O)cc4)cc3C2=O)cc(OC)c1`: -0.08% (inactive); `O=C(N/N=C/C=C/c1ccco1)c1cccs1`: 11.9% (active).

For `CCOc1cc2[nH]c(=O)n(CCC(=O)NCc3ccc(OC)cc3)c(=O)c2cc1OCC`, the activation is 0.9% (inactive). Take `CCC(=O)Nc1ccc2c(c1)nc(CCN1CCN(c3ccccn3)CC1)n2C`: the activation was 1.46% (inactive). Next, `NC(c1csc(NC(=O)Nc2cccc(C(F)(F)F)c2)n1)C1CCCCC1` (centres undefined): 0.57% (inactive); `COc1cccc(CNc2nc(NCc3cccs3)nc3ccsc23)c1`: -1.3% (inactive); `CCCNC(=O)C1(C)CCCN(Cc2c(C)nn(-c3ccccc3)c2C)C1` (centres undefined): 0.72% (inactive). In the case of `Cc1cccc(-n2c(Cc3cc(=O)[nH]c(=O)[nH]3)nnc2SCC(=O)Nc2cccc(C(F)(F)F)c2)c1` it was 0.62% (inactive); in that of `COc1ccc2[nH]c(=O)c(CN(Cc3nnnn3CCc3ccccc3)CC3CCCO3)cc2c1` (centres undefined), 7.67% (active); in that of `Oc1ccc(C2Nc3cccc4cccc(c34)N2)cc1`, 1.97% (inactive).

As to `COCC(C)n1c(SCc2ccc(C(=O)OC)o2)nc2ccccc2c1=O` (centres undefined), the activation was 2.64% (inactive). In the case of `Cc1ccccc1Nc1c([N+](=O)[O-])ccc2nonc12` it was 8.33% (active); in that of `CCN1C(=O)[C@H]2[C@@H](c3ccc(C)cc3)N3C(=O)N(c4cccc(Br)c4)C(=O)[C@@]3(CC)[C@H]2C1=O`, 5.85% (inactive). Next, `Cc1nnc(SCCCn2c(N3CCCCC3)nc3c2c(=O)[nH]c(=O)n3C)s1`: 3.13% (inactive). Next, `Cc1ccc(C)c(NC(=O)c2ccc3nccnc3c2)c1`: -0.14% (inactive); `CC(C)N1C(=S)SC(C)(C)C1n1oc(=O)n(-c2ccc(Cl)c(Cl)c2)c1=O` (centres undefined): -0.29% (inactive). `CCOC(=O)C1Cn2c(nc3c(c2=O)C(C)(CC)Cc2ccccc2-3)S1` (centres undefined): the activation is 1.17% (inactive). Next, `COc1cccc(OC)c1C(=O)Nc1ccc(Cc2ccncc2)cc1`: 3.03% (inactive); `CC1(Cc2cccc(C#N)c2)C(=O)Nc2ccc(-c3cccc(C(F)(F)F)c3)cc21` (centres undefined): 11.2% (active); `COC(=O)c1ccc(NC(=O)CSc2nc(N)c(NC(=O)c3ccc(Br)o3)c(=O)[nH]2)cc1`: 1.31% (inactive). Next, `Fc1ccc2nc(Nc3nc4c(s3)CCCC4)sc2c1`: 5.51% (inactive); `COc1cc(OC)cc(C(=O)NCCCn2ccnc2)c1`: 1.13% (inactive); `COc1ccc(C2Nc3ccccc3C(=O)N2c2ccc(Cl)cc2)cc1Cn1cc([N+](=O)[O-])cn1` (centres undefined): 10.7% (active). For the molecule `COc1ccccc1C1=CC(=O)CCC1`, the activation is -2.28% (inactive). As to `COc1ccc(C2NC(=O)C(=O)/C2=C(\O)c2ccc(Cl)cc2)cc1OC` (centres undefined), the activation is -0.36% (inactive). In the case of `CC(=O)N1c2ccc(S(=O)(=O)N3CCC(C(=O)NC4CCCC(C)C4C)CC3)cc2CC1C` (centres undefined) it was 1.08% (inactive). As to `Cc1nc(SCc2ccc(F)cc2)c([N+](=O)[O-])[nH]1`, the activation was 0.83% (inactive). Next, `CCN(CC)CCNC(=O)c1sc2ncn(CC(=O)Nc3ccc(C)c(Cl)c3)c(=O)c2c1C`: 0.29% (inactive); `Cc1ccc(N2C(=O)N3[C@@H]4c5ccccc5OC[C@@H]4[C@@H](c4ccccc4)[C@@]3(C)C2=O)cc1`: -0.85% (inactive); `Cc1cc(C(=O)N2CCN(c3ccccn3)CC2)c(C)o1`: 1.36% (inactive). In the case of `CN(C)CCNC(=O)c1ccc(Cl)c2cc3ccccc3nc12` it was 22.7% (active); in that of `C=C1c2c(Cl)ccc(O)c2C(O)=C2C(=O)[C@]3(O)C(O)=C(C(N)=O)C(=O)[C@@H](N(C)C)[C@@H]3[C@@H](O)C12` (some centres undefined), 13.5% (active). As to `CCN1C(=NCCc2cccnc2)N[C@@H](c2ccccc2)[C@H](C(=O)OC)[C@H]1C`, the activation is 1.66% (inactive). Next, `C[C@@]12C(=O)N(c3cccc(Br)c3)C(=O)N1[C@H](c1ccc(Cl)cc1)[C@@H]1C(=O)N(C3CCCCC3)C(=O)[C@@H]12`: 7.88% (active); `COc1ccccc1-c1c(C#N)c(N)nc2c1CCC2`: 1.52% (inactive). In the case of `Cc1cccc(C)c1N1C(=O)CN(Cc2ccccc2)C1=S` it was 2.98% (inactive). In the case of `Cc1ccc(CC2(C)C(=O)Nc3ccc(OC(F)(F)F)cc32)cc1` (centres undefined) it was -1% (inactive).

As for `C=CCn1c(SCc2ccccc2)nc2c1c(=O)[nH]c(=O)n2C`, the activation is 4.04% (inactive). In the case of `CN(C(=O)c1cc2c(=O)n3ccccc3nc2s1)C1CCCCC1` it was 8.38% (active); in that of `CC(=O)N1c2ccc(S(=O)(=O)N3CCCC(C(=O)Nc4cccc(F)c4)C3)cc2CC1C` (centres undefined), 1.26% (inactive). Next, `O=C(NCCCNC(=O)c1ccccc1Cl)c1cnccn1`: 1.82% (inactive); `Cc1nn(-c2ccccc2)c(C)c1/C=N/NC(=O)CSc1nc2ccccc2c(=O)n1-c1ccccc1`: 0.81% (inactive). Take `COc1ccccc1CNC(=O)c1ccc(N(C)S(=O)(=O)c2ccc(C)cc2)cc1`: the activation is 0.45% (inactive).

Consider `Cn1c(CCN2CCCCCC2)nc2cc(NC(=O)Nc3ccccc3)ccc21`, for which the activation was 10.5% (active).

As for `CSc1nc2c(c(=O)[nH]1)C(c1cccc(Cl)c1Cl)CC(=O)N2` (centres undefined), the activation was -1.23% (inactive). In the case of `CSc1nc(N)c(C#N)c(-c2ccccc2Cl)c1C#N` it was 16.1% (active). On to `O=C(NC1CCCC1)c1cc(-c2ccccc2)on1`, for which the activation is 8.61% (active). In the case of `CCCS(=O)(=O)N1CCC(C(=O)NCCCN(C)Cc2ccccc2)CC1` it was -0.04% (inactive). Regarding `CC(=O)Nc1cccc(-c2nc3ccccc3s2)c1C`, the activation was 1.28% (inactive). Next, `Cn1c(=NC(=O)c2ccc3c(c2)OCCO3)sc2cc(S(C)(=O)=O)ccc21`: -0.86% (inactive); `COc1ccc(OC)c(NC(=O)CSc2nc3cccnc3n2C)c1`: 1.38% (inactive). In the case of `COc1ccc(-c2cc(C(=O)NCCCN3CCCC3=O)c3ccccc3n2)cc1OC` it was 0.37% (inactive).

The record behind these values is PubChem BioAssay AID540364 (The Scripps Research Institute Molecular Screening Center, 2011).
